In PubChem BioAssay AID2551 (National Center for Advancing Translational Sciences (NCATS), 2010):
Among all 310,000 compounds or so, about 17,000 (5.5%) were called active. Another 11% or so got no clear call; they are omitted. The full list was thinned out, with actives kept by preference. Values without a mark were called inactive. The call rests on the fitted dose curve; in most records, active means well fitted inhibition curve with a large enough effect; inconclusive means small, poorly fitted or top-dose-only effect, or effect the other way; inactive means no such curve, though single readings can be large or run the other way.

target: Nuclear receptor ROR-gamma (Mus musculus) (UniProt P51450); assay: qHTS for inhibitors of ROR gamma transcriptional activity; details: Drosophila S2 Gal4-RORgamma UAS-luciferase reporter, 20 h; series mostly up to 53.6 µM; activity change, negative = inhibition: at the top concentration; further: nearly all actives have a fitted effect of over 60% in size
Summary of the method: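 Schneider cells (Drosophila), stable Gal4 DBD–ROR gamma + UAS-luc; 1 hr cmpd preincubation; Cu2+ induction 700 uM final; 20 hr ambient; luminescence.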
On the % scale 0 is the no-effect control and ±100 the full control effect; potency means the concentration at half of the fitted maximal effect.

Chain of Nuclear receptor ROR-gamma (Mus musculus) (P51450 whole entry, looked up, the tested form may be a part): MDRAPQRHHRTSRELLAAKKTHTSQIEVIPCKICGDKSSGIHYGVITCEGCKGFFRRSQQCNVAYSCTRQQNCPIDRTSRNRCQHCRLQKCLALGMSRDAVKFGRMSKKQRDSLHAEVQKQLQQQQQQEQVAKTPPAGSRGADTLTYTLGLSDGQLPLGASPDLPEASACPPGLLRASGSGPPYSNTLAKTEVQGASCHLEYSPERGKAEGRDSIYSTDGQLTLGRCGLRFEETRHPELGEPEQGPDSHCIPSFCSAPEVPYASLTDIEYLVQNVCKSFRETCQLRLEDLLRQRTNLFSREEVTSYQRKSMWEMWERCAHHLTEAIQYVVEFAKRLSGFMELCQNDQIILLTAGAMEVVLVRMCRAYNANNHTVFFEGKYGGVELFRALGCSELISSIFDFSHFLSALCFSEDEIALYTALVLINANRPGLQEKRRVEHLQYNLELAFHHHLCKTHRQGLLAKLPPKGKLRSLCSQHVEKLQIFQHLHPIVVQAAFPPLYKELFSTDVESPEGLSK

SMILES	activity change, negative = inhibition [%]	Potency
C=Cn1cc[n+](CC(=O)c2ccc(OC)c(OC)c2)c1	0.691	–
Cc1ccc(NC(=O)c2cccnc2C(=O)Nc2ccc(C)cc2)cc1	33.9	–
CC1=NN(/C(=N\c2nnc(C)s2)Nc2ccccc2)[C@H](c2ccc(C)cc2)S1	–	8.91 µM (active)
CC1CN(C(=S)Nc2ccc(Br)cc2Cl)CC(C)O1 (stereo not drawn)	–	12.6 µM (active)
CCOc1ccc(CNC(=O)C2CCCN(c3nnc(C)c4c(C)n(-c5ccccc5)nc34)C2)cc1 (stereo not drawn)	-25.4	–
O=C(N/N=C/C=C/c1ccccc1)C1CC1(c1ccccc1)c1ccccc1 (stereo not drawn)	–	8.91 µM (active)
CCC(=O)/C(=C(/O)c1ccccc1)c1nc2ccccc2[nH]1	–	6.31 µM (active)
CCn1c(=O)c2ccccc2n(CC(=O)N2CCCc3ccccc32)c1=O	-16	–
CCOC(=O)NNC(=O)c1ccc(Cl)cc1	22.9	–
CC1CC(c2ccccc2)n2nc(NC(=O)c3cccs3)nc2N1 (stereo not drawn)	–	14.1 µM (active)
O=C(NC(Nc1nc2ccc([N+](=O)[O-])cc2s1)(C(F)(F)F)C(F)(F)F)c1ccccc1	–	6.31 µM (active)
Cc1cc(C)c2c(n1)nn1c(-n3ccnc3)cc(C)nc21	–	10 µM (active)
O=C(O)CCCn1c(=O)c2cccn2c2ccc(F)cc21	6.5	–
CN(C)C(=O)c1cc(Br)ccc1Cl	5.62	–
Cc1ccc(S(=O)(=O)Oc2ccc(/C=N/NC(=O)c3ccncc3)cc2)cc1	-16.7	–
Cc1cc(C)nc(Nc2ncn[nH]2)n1	22.1	–
COCCNC(=O)C(c1ccc(C)cc1)N(C(=O)CCC(=O)Nc1ccccn1)c1cccc(C)c1 (stereo not drawn)	2.25	–
O=C(c1ccccc1)N1N=C(c2ccccc2O)CC1c1ccc(Br)cc1 (stereo not drawn)	1.01	–
Cc1cnc(CN(C)C(=O)C2CCC(=O)N(CCc3cccc(F)c3)C2)[nH]1 (stereo not drawn)	-3.15	–
CC1(C)CC(=O)c2ccc(O)cc2O1	29	–
O=C(N/C(=C/c1ccc(Cl)cc1)C(=O)N1CCCCC1)c1ccco1	-18.8	–
COc1cc(CO)ccc1OCC(=O)Nc1cccc2ccccc12	6.69	–
C=C(C)COc1ccc(-c2n[nH]c(C)c2-c2ccccc2OC)c(O)c1	–	14.1 µM (active)
Cc1cc(C)cc(NC(=S)NCCCN2CCOCC2)c1	-41.7	–
Cc1cccc(-c2nnc(SCC(=O)O)n2Cc2ccccc2)c1	4.58	–
Cc1nnsc1C(=O)N/N=C/c1cccc(C(F)(F)F)c1	22.6	–
CC(=O)c1ccc(OCC(O)CN2CCN(S(=O)(=O)c3cccc(Br)c3)CC2)cc1 (stereo not drawn)	1.55	–

SMILES	activity change, negative = inhibition [%]	Potency
CCOc1ccccc1NC(=O)Cn1ncc2ccc([N+](=O)[O-])cc21	-2.79	–
COc1ccc(CCNC(=O)C(=O)NCC2OCCN2S(=O)(=O)c2ccc(F)cc2)cc1OC (stereo not drawn)	23.6	–
COC(=O)c1ccc(CNC(=O)c2ccc3oc(C(C)C)nc3c2)cc1	-3.51	–
Cc1nccn1CC(=O)N/N=C/c1ccc(O)c(O)c1	-18	–
O=C(CN(C(=O)CCC(=O)Nc1nccs1)c1ccc(F)cc1)NCc1ccc2c(c1)OCO2	32.5	–
Cc1csc(NC(=S)Nc2cccc(Cl)c2)n1	–	0.708 µM (active)
COC(=O)C1=C(C)N(C)C(=S)NC1c1ccccc1 (stereo not drawn)	-2.63	–
Cc1cc(NC(=O)CCC(=O)N(CC(=O)NC2CCCC2)c2ccc(F)cc2)no1	-6.99	–
CCC(=O)Nc1ccc(C(=O)Nc2ccc3c(c2)C(=O)N(CC2CCCO2)C3=O)cc1 (stereo not drawn)	-9.45	–
Fc1cc(F)c2nc(N3CCOCC3)sc2c1	30.4	–
COCCOC(=O)C1=C(C)NC(=O)NC1c1cc2c(cc1Br)OCO2 (stereo not drawn)	-4.24	–
Cc1c(NC(=O)Nc2cccc([N+](=O)[O-])c2)c(=O)n(-c2ccccc2)n1C	-4.92	–
Oc1ccc(-n2nnnc2SCc2c(F)cccc2Cl)cc1	-29.8	–
Cc1ccc(N(Cc2cc3ccccc3[nH]c2=O)C(=O)c2cccs2)cc1	15.8	–
Clc1ccc(-c2cc(-c3ccccn3)on2)c(Cl)c1	–	3.98 µM (active)
O=C(CCC1CCCN(C(=O)c2ccc(F)c(F)c2)C1)N1CCN(c2ccccn2)CC1 (stereo not drawn)	-0.263	–
Cc1nnc(SCC(=O)N2CCN(c3ccccc3)CC2)n1-c1ccccc1	18.7	–
COc1ccc2c(CC(=O)N3CCc4cc(OC)c(OC)cc4C3)coc2c1	40.6	–
Cc1ccc(/C=C/C(=O)Nc2ccc([N+](=O)[O-])c(NC(=O)/C=C/c3ccc(C)o3)c2)o1	4.73	–
CC(C)c1ccc(S(=O)(=O)NC2CCCC2)cc1	24.5	–
O=c1oc(/C=C/c2ccccc2)nc2ccccc12	0.954	–
O=C(NC1CCCCC1)c1ccc2c(=O)n(CC3CCCO3)c(=O)[nH]c2c1 (stereo not drawn)	-16.1	–
Cc1cc(C)c2nc(N(CCN(C)C)C(=O)/C=C/c3cccs3)sc2c1	-0.19	–
CCOC(=O)CSc1nnc(CNc2nc(-c3ccccc3)cs2)n1C	6.34	–
CC(C)(C)C(=O)Cn1c(NCCO)nc2ccccc21	20.4	–
COc1cccc(NC(=O)[C@H](Cc2c[nH]c3ccccc23)NC(=O)[C@@H]2Cc3ccccc3CN2)c1	13.9	–
